# PubChem BioAssay (Tox21)
# Unmarked numbers belong to inactive results. Inconclusive results are not listed. A call without a number means that no potency is given here. Active and inactive are the calls of the source. Unless noted, calls follow the shape of the full dose curve.
# Assays:
# [1] = Nuclear factor erythroid 2-related factor 2/antioxidant responsive element (Nrf2/ARE) small molecule agonists: qHTS cell viability counter screen in human keratinocytes (AID 1919968; active = well fitted curve in the direction sought with a large enough effect in the repeat runs; an effect the other way counts as inactive or inconclusive; also: nearly all actives have a fitted effect of over 55% in size; also: potency is read from the fitted curve at half-maximal effect)
# Summary of the method: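 HaCaT ARE reporter line, 1,500 cells/well; 5 h settle, 37 C/5% CO2; cpd in DMSO pinned; 23 h exposure; CellTiter-Fluor, 1 h; fluorescence.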
# [2] = biological target: Gonadotropin-releasing hormone receptor (Homo sapiens) (UniProt P30968); assay: Human gonadotropin-releasing hormone receptor (GnRHR) small molecule agonists, calcium flux assay in GnRHR-HEK293 cells (AID 1920063); also: nearly all actives have a fitted effect of over 35% in size
# Summary of the method: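 GnRHR-HEK293, 1500 cells/well, 18 h 37 C/5% CO2; Ca dye 1 h 37 C; cpd pinned (DMSO), agonist mode; kinetic FL 480/540, 3 min, 1 s reads; 15 conc, n=3.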
# [3] = biological target: KiSS-1 receptor (Homo sapiens) (UniProt Q969F8); assay: Human kisspeptin (KISS1R) small molecule agonists, calcium flux assay in KISS1R-HEK293 cells (AID 1920064; active = well fitted curve in the direction sought with a large enough effect in the repeat runs; an effect the other way counts as inactive or inconclusive)
# Summary of the method: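 Stable human KISS1R HEK293 line; 18 h plating, 37 C/5% CO2; calcium dye 1 h 37 C; compound pin transfer; kinetic fluorescence Ex/Em 480/540, 3 min.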
# [4] = G protein-coupled receptor (GPCR) small molecule agonists, calcium flux assay: HEK293 wild type cell line counter screen (AID 1920065)
# Summary of the method: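 Kinetic fluorescence at Ex/Em 480/540, recorded every second over 3 min, served as the read-out after compound addition. Each compound was tested at 15 concentrations in triplicate on cells pre-loaded with calcium dye for 1 h.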
# [5] = p53 small molecule agonists, cell-based qHTS assay with human liver microsomes: qHTS cell viability counter screen (AID 1963579); also: nearly all actives have a fitted effect of over 45% in size
# Summary of the method: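 Luminescent CellTiter-Glo read-out, 30 min at room temperature, gauged cytotoxicity in p53RE-bla cells exposed 16 h at 37 C to DMSO-dissolved compounds with metabolic activation by human liver microsomes and NADPH, each 0.5 mg/mL final.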
# [6] = p53 small molecule agonists, cell-based qHTS assay: qHTS cell viability counter screen (AID 1963581); also: nearly all actives have a fitted effect of over 45% in size
# Summary of the method: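 HCT-116 p53RE-bla cells, 4,000/well, plated 5 h before compound pin transfer; 16 h at 37 C; bla substrate 2 h RT; then CellTiter-Glo, 30 min RT, luminescence.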
# [7] = biological target: 5-hydroxytryptamine receptor 2A (Homo sapiens) (UniProt P28223); assay: 5-hydroxytryptamine receptor 2A (HTR2A) small molecule antagonists, cell-based qHTS assay (AID 1963586); also: nearly all actives have a fitted effect of over 45% in size
# Summary of the method: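 Antagonist-mode intracellular calcium assay: DOI (4 nM) added after 5 min compound pre-incubation at room temperature to dye-loaded HTR2A-CHO cells. Fluorescence followed for 3 min, sampled every second.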
# [8] = biological target: 5-hydroxytryptamine receptor 2A (Homo sapiens) (UniProt P28223); assay: 5-hydroxytryptamine receptor 2A (HTR2A) small molecule agonists, cell-based qHTS assay (AID 1963587); also: nearly all actives have a fitted effect of over 30% in size; also: potency is read from the fitted curve at half-maximal effect
# Summary of the method: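 Kinetic calcium-flux fluorescence (2 min, 1 sec intervals) after compound addition in agonist mode. HTR2A-CHO cells were cultured 18 h, then dye-loaded 1 h at 37 C.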
# [9] = biological target: Muscarinic acetylcholine receptor M1 (Homo sapiens) (UniProt P11229); assay: Cholinergic receptor muscarinic 1 (CHRM1) small molecule antagonists, cell-based qHTS assay (AID 1963588); also: nearly all actives have a fitted effect of over 40% in size; also: potency is read from the fitted curve at half-maximal effect
# Summary of the method: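 CHRM1-CHO calcium-flux assay, antagonist mode. Cells were seeded 18 h, dye-loaded 1 h at 37 C and given compound for 5 min at RT, then acetylcholine was added at 50nM. FDSS fluorescence was read 3 min; 15 concentrations, three runs.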
# [10] = biological target: Muscarinic acetylcholine receptor M1 (Homo sapiens) (UniProt P11229); assay: Cholinergic receptor muscarinic 1 (CHRM1) small molecule agonists, cell-based qHTS assay (AID 1963589); also: nearly all actives have a fitted effect of over 35% in size
# Summary of the method: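 Human M1 in stable CHO line; 18 h plating, 1 h dye load 37 C; cpd added (agonist mode); Ca2+ fluorescence kinetic read, 1 s intervals; 15 conc, 3 runs.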
# [11] = biological target: Beta-2 adrenergic receptor (Homo sapiens) (UniProt P07550); assay: Adrenergic beta2 receptor (ADRB2) small molecule antagonists, cell-based qHTS assay (AID 1963592); also: series mostly up to about 92 µM; nearly all actives have a fitted effect of over 50% in size
# Summary of the method: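 Cells (CHO, stable ADRB2 overexpression) incubated 18-20hr at 37C; compounds added from DMSO; agonist mix (1nM isoproterenol, 100uM IBMX, 25uM Ro-20-1724) added; 0.5hr RT; d2-cAMP and anti-cAMP-cryptate added; 1hr RT; 665/615 nm read.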
# [12] = biological target: Beta-2 adrenergic receptor (Homo sapiens) (UniProt P07550); assay: Adrenergic beta2 receptor (ADRB2) small molecule agonists, cell-based qHTS assay (AID 1963593);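 also: CHO cells stably overexpressing human ADRB2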
# Summary of the method: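 CHO cells stably over-expressing ADRB2 were plated overnight at 37C, then dosed with compounds plus a stimulation mix containing 100uM IBMX and 25uM Ro-20-1724 for 0.5hr at room temperature. cAMP was measured by HTRF competition, 1hr.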
# [13] = biological target: D(2) dopamine receptor (Homo sapiens) (UniProt P14416); assay: Dopamine D2 receptor (DRD2) small molecule agonists, cell-based qHTS assay (AID 1963594); also: nearly all actives have a fitted effect of over 35% in size; also: potency is read from the fitted curve at half-maximal effect
# Summary of the method: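 cAMP accumulation in DRD2-HEK293 cells measured by HTRF after 1 h detection; compounds added 10 min before NKH477 (200nM […]) forskolin-analogue stimulation, 30 min at room temperature, with Ro20-1724 present at 0.1 mM final.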
# [14] = biological target: D(2) dopamine receptor (Homo sapiens) (UniProt P14416); assay: Dopamine D2 receptor (DRD2) small molecule antagonists, cell-based qHTS assay (AID 1963595; active = well fitted inhibition curve with a large enough effect in the signal ratio in the repeat runs, with a control signal flat; the % refers to the signal ratio)
# Summary of the method: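 In this cell-based antagonist screen, compounds act for 10 min at room temperature before a 30 min challenge with 12 nM quinpirole and 200 nM NKH477. cAMP is quantified by HTRF competition in DRD2-HEK293 cells containing 0.1 mM Ro20-1724.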
# [15] = p53 small molecule agonists, cell-based qHTS assay with rat liver microsomes: qHTS cell viability counter screen (AID 1963580); also: nearly all actives have a fitted effect of over 45% in size
# Summary of the method: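 Intracellular ATP, by CellTiter-Glo luminescence, defines viability. HCT-116 p53RE-bla cells, 4,000 per well, were compound-treated in the presence of rat liver microsomes and NADPH for 16 h at 37 C.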
# [16] = cAMP Responsive Elements (CRE) small molecule agonists, cell-based qHTS assay (AID 1963590)
# Summary of the method: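 HEK 293T CRE-bla, 2,000 cells/well, 18 h preincubation 37 C/5% CO2; cpds (DMSO) pinned, 3 h; LiveBLAzer B/G FRET substrate, 2 h RT.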
# [17] = cAMP Responsive Elements (CRE) small molecule antagonists, cell-based qHTS assay (AID 1963591; active = well fitted inhibition curve with a large enough effect in the signal ratio in the repeat runs, not every such curve was filed as active; the % refers to the signal ratio)
# Summary of the method: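 Beta-lactamase reporter read by FRET substrate (LiveBLAzer B/G) after 2 h at room temperature. CRE-bla HEK293T cells had received compound plus 0.25 uM (final) NKH477 for 3 h at 37 °C.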
# [18] = p53 small molecule agonists, cell-based qHTS assay with human liver microsomes (AID 1963577);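 also: p53 response element beta-lactamase reporter cells with liver microsomes plus NADPH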
# Summary of the method: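 p53RE-bla cells; 5 h settle, 37 C/5% CO2; cpd + HLM 0.5 mg/mL + NADPH 0.5 mg/mL (final); 16 h 37 C; LiveBLAzer 2 h RT dark; fluorescence readout.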
# [19] = p53 small molecule agonists, cell-based qHTS assay with rat liver microsomes (AID 1963578)
# Summary of the method: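 Rat liver microsome activation: microsomes 0.5 mg/mL, NADPH 0.5 mg/mL final; p53RE-bla cells, 16 h 37 C; LiveBLAzer readout, 2 h RT dark.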
# [20] = p53 small molecule agonists, cell-based qHTS assay (AID 1963582; active = well fitted activation curve with a large enough effect in the signal ratio in the repeat runs, not every such curve was filed as active; the % refers to the signal ratio; also: potency is read from the fitted curve at half-maximal effect)
# Summary of the method: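 Reporter line: p53RE-bla. Pre-incubation 5 h, 37 C, 5% CO2; compound (DMSO, pin tool) 16 h, 37 C; B/G FRET substrate 2 h RT; fluorescence intensity read.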
# KiSS-1 receptor (Homo sapiens), sequence (Q969F8 whole entry, looked up): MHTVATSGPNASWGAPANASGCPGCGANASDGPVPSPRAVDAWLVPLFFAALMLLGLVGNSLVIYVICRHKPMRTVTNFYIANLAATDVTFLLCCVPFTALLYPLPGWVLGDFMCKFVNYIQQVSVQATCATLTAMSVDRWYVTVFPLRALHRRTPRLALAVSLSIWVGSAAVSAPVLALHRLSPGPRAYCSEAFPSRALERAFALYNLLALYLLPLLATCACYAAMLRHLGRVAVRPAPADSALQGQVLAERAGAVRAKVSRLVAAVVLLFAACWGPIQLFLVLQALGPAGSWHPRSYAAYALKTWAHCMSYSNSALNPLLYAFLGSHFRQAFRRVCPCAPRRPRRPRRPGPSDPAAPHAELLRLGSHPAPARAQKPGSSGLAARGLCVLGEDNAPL
# Muscarinic acetylcholine receptor M1 (Homo sapiens), sequence (P11229 whole entry, looked up): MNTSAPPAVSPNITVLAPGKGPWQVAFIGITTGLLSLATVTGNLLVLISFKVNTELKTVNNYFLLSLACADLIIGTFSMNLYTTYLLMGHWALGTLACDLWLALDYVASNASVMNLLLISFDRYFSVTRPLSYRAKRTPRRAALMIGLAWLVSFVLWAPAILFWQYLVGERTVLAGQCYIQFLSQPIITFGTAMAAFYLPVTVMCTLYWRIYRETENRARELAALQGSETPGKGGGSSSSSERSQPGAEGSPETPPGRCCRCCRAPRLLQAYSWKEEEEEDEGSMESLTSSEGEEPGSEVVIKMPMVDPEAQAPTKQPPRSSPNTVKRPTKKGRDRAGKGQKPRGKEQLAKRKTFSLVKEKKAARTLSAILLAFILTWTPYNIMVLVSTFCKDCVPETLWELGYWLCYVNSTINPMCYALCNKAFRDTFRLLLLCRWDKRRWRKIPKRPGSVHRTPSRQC
# 5-hydroxytryptamine receptor 2A (Homo sapiens), sequence (P28223 whole entry, looked up): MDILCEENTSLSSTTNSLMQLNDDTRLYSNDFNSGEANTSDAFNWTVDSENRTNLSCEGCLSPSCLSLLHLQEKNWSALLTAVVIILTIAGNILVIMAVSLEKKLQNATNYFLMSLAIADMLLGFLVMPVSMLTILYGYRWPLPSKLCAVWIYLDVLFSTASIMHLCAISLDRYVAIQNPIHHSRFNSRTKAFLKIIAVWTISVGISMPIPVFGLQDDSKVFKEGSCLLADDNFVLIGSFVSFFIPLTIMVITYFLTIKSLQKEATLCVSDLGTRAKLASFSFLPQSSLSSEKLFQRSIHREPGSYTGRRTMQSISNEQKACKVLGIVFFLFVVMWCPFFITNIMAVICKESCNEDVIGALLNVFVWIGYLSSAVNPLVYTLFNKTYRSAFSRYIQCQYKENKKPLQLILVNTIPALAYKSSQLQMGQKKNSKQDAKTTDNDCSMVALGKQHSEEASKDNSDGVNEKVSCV
# Beta-2 adrenergic receptor (Homo sapiens), sequence (P07550 whole entry, looked up): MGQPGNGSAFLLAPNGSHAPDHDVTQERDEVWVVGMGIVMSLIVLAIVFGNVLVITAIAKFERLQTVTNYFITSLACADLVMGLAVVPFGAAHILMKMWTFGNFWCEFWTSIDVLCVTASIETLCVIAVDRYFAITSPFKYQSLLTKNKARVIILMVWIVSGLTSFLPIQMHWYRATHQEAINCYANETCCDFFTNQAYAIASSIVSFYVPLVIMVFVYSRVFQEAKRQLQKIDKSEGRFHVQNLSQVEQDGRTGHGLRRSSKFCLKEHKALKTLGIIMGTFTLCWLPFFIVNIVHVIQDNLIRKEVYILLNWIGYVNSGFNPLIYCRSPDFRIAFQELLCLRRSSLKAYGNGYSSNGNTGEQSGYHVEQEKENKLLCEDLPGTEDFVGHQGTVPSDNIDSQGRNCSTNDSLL
# D(2) dopamine receptor (Homo sapiens), sequence (P14416 whole entry, looked up): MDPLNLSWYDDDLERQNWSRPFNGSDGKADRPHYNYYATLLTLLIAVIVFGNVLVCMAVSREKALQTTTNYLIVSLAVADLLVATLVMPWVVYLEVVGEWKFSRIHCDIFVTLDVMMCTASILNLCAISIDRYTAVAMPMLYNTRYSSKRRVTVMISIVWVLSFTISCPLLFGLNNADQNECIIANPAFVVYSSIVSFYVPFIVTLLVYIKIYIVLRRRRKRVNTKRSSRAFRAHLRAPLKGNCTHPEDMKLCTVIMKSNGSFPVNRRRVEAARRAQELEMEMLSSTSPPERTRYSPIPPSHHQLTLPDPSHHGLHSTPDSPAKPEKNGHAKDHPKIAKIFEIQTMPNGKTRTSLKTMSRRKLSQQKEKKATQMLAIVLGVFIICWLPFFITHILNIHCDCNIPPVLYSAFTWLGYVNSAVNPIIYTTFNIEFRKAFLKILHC
# Gonadotropin-releasing hormone receptor (Homo sapiens), sequence (P30968 whole entry, looked up): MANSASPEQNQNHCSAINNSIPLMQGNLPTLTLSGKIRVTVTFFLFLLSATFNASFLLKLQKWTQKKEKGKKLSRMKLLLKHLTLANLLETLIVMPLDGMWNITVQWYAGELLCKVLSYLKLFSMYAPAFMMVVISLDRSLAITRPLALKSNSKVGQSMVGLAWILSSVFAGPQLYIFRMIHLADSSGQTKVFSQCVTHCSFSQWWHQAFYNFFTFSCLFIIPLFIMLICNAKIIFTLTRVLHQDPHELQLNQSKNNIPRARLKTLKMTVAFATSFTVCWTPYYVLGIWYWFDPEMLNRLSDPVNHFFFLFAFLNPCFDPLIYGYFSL
structure (smiles),measurement,setting,value
C=CC(=O)OCCCCO,Potency,[1],inactive
same,Potency,[2],inactive
same,Potency,[3],inactive
same,Potency,[4],inactive
same,Potency,[5],inactive
same,Potency,[6],inactive
same,Potency,[7],inactive
same,Potency,[8],inactive
same,Potency,[9],inactive
same,Potency,[10],inactive
same,Potency,[11],inactive
same,Potency,[12],inactive
same,Potency,[13],inactive
same,Potency,[14],inactive
CCOP(O)OCC,Potency,[1],inactive
same,Potency,[2],inactive
same,Potency,[3],inactive
same,Potency,[5],inactive
same,Potency,[15],inactive
same,Potency,[6],inactive
same,Potency,[7],inactive
same,Potency,[8],inactive
same,Potency,[9],inactive
same,Potency,[10],inactive
same,Potency,[16],inactive
same,Potency,[17],inactive
same,Potency,[11],inactive
same,Potency,[12],inactive
same,Potency,[13],inactive
same,Potency,[14],inactive
CNC(=O)Oc1cc(C)cc(C(C)C)c1,Potency,[1],inactive
same,Potency,[2],inactive
same,Potency,[3],inactive
same,Potency,[4],inactive
same,Potency,[5],inactive
same,Potency,[15],inactive
same,Potency,[6],inactive
same,Potency,[7],inactive
same,Potency,[8],inactive
same,Potency,[9],inactive
same,Potency,[16],inactive
same,Potency,[17],inactive
same,Potency,[13],inactive
same,Potency,[14],inactive
SCc1ccccc1,Potency,[1],inactive
same,Potency,[2],inactive
same,Potency,[3],inactive
same,Potency,[18],inactive
same,Potency,[19],inactive
same,Potency,[5],inactive
same,Potency,[15],inactive
same,Potency,[20],inactive
same,Potency,[8],inactive
same,Potency,[9],inactive
same,Potency,[10],inactive
same,Potency,[16],inactive
same,Potency,[17],inactive
same,Potency,[11],inactive
same,Potency,[14],inactive
CC(C)N(CCC(C(N)=O)(c1ccccc1)c1ccccn1)C(C)C (stereo not given),Potency,[1],inactive
same,Potency,[2],inactive
same,Potency,[3],inactive
same,Potency,[4],inactive
same,Potency,[5],inactive
same,Potency,[7],inactive
same,Potency,[8],inactive
same,Potency,[9],2.05 µM (active)
same,Potency,[10],inactive
same,Potency,[16],inactive
same,Potency,[17],inactive
same,Potency,[11],inactive
same,Potency,[12],inactive
same,Potency,[13],11.4 µM (active)
CC1(C)CON(Cc2ccccc2Cl)C1=O,Potency,[1],inactive
same,Potency,[2],inactive
same,Potency,[3],inactive
same,Potency,[18],inactive
same,Potency,[19],inactive
same,Potency,[5],inactive
same,Potency,[6],inactive
same,Potency,[20],inactive
same,Potency,[7],inactive
same,Potency,[8],inactive
same,Potency,[9],inactive
same,Potency,[10],inactive
same,Potency,[11],inactive
same,Potency,[13],inactive
N#CN=C1SCCN1Cc1ccc(Cl)nc1,Potency,[1],inactive
same,Potency,[2],inactive
same,Potency,[3],inactive
same,Potency,[18],inactive
same,Potency,[19],inactive
same,Potency,[5],inactive
same,Potency,[15],inactive
same,Potency,[20],inactive
same,Potency,[7],inactive
same,Potency,[8],inactive
same,Potency,[10],inactive
same,Potency,[16],inactive
same,Potency,[17],inactive
same,Potency,[11],inactive
same,Potency,[12],inactive
same,Potency,[13],inactive
CN(C)C(=S)[S-].CN(C)C(=S)[S-].[Cu+2],Potency,[1],0.297 µM (active)
same,activity change,[2],"5.57% [at 11.8 µM, stronger effect = higher value]"
same,activation,[3],0.935% [at 15.8 µM]
same,activation,[4],0.103% [at 11.8 µM]
same,"activity, negative = inhibition",[7],13.6% [at 12.7 µM]
same,"activity, negative = inhibition",[9],-2.33% [at 12.6 µM]
same,activation,[10],0.767% [at 15.8 µM]
same,"activity change, negative = inhibition",[17],-106% [at 18.9 µM]
same,"activity change, negative = inhibition",[11],0.898% [at 19 µM]
same,activation,[13],0.949% [at 19 µM]
same,"activity change, negative = inhibition",[14],2.62% [at 18.9 µM]
C[C@H]1[C@H](c2ccc(Cl)cc2)SC(=O)N1C(=O)NC1CCCCC1,Potency,[1],inactive
same,Potency,[2],inactive
same,Potency,[3],inactive
same,Potency,[19],inactive
same,Potency,[5],inactive
same,Potency,[15],inactive
same,Potency,[6],inactive
same,Potency,[7],inactive
same,Potency,[8],inactive
same,Potency,[9],inactive
same,Potency,[10],inactive
same,Potency,[17],inactive
same,Potency,[11],inactive
same,Potency,[12],inactive
same,Potency,[13],inactive
same,Potency,[14],inactive
Cn1sc(Cl)cc1=O,Potency,[1],inactive
same,Potency,[2],inactive
same,Potency,[3],inactive
same,Potency,[18],inactive
same,Potency,[19],inactive
same,Potency,[5],inactive
same,Potency,[6],inactive
same,Potency,[7],inactive
same,Potency,[8],54.9 µM (active)
same,Potency,[9],inactive
same,Potency,[10],inactive
same,Potency,[16],inactive
same,Potency,[17],inactive
same,Potency,[11],inactive
same,Potency,[12],inactive
same,Potency,[14],inactive
O=[N+]([O-])C(Br)(CO)CO,Potency,[1],inactive
same,Potency,[2],inactive
same,Potency,[3],inactive
same,Potency,[4],inactive
same,Potency,[5],inactive
same,Potency,[15],inactive
same,Potency,[6],inactive
same,Potency,[9],inactive
same,Potency,[10],inactive
same,Potency,[16],inactive
same,Potency,[11],inactive
[C-]1=CC=CC1.[Cl][Zr+2][Cl].c1cc[cH-]c1,Potency,[1],inactive
same,Potency,[2],inactive
same,Potency,[3],inactive
same,Potency,[5],inactive
same,Potency,[15],inactive
same,Potency,[6],inactive
same,Potency,[7],inactive
same,Potency,[8],inactive
same,Potency,[10],inactive
same,Potency,[16],inactive
same,Potency,[11],inactive
same,Potency,[13],inactive
same,Potency,[14],inactive
N#C/C=C/C#N,Potency,[1],inactive
same,Potency,[2],inactive
same,Potency,[3],inactive
same,Potency,[4],inactive
same,Potency,[5],inactive
same,Potency,[20],30.2 µM (active)
same,Potency,[7],inactive
same,Potency,[8],inactive
same,Potency,[9],inactive
same,Potency,[10],inactive
same,Potency,[16],inactive
same,Potency,[11],inactive
same,Potency,[13],inactive
CCOP(=S)(OCC)SCS(=O)(=O)CC,Potency,[1],inactive
same,Potency,[2],inactive
same,Potency,[3],inactive
same,Potency,[4],inactive
same,Potency,[15],inactive
same,Potency,[6],inactive
same,Potency,[20],inactive
same,Potency,[7],inactive
same,Potency,[8],inactive
same,Potency,[9],inactive
same,Potency,[10],inactive
same,Potency,[16],inactive
same,Potency,[17],inactive
same,Potency,[11],inactive
same,Potency,[12],inactive
same,Potency,[13],inactive
same,Potency,[14],inactive
